40 sequences from the supplement of paper PMC6555819 can be followed below.

The subject of the test is VDR:RXRa (NR concentration 270 nM, RXRa partner concentration 90 nM). As to the kind of experiment: PBM binding z-score (relative to random genomic background probes); higher = stronger binding; sequences stand for … in GC…GCGATTGACAGCGTAGAATGAAGG
The protocol: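 Protein-binding microarray (Agilent 4x180K custom design, double-stranded 60-nt probes: 5' GC cap, 34-nt variable region, 24-nt constant primer region; full probe sequence given). Purified or IVT nuclear receptor:RXRα heterodimers (3:1 NR:RXRα, mostly 270:90 nM) or homodimers were incubated for 1 h in PBS with 2% milk and no ligand, then detected with Alexa488 antibodies. Fluorescence from o1-orientation probes (~5 replicates averaged) was converted to z-scores against 500 random hg19 background probes. Variable regions are seed direct-repeat (DR0–DR5) sites, all their single-nucleotide variants and half-site ablations.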
For the sequence AGAATGAGGTTATTAAGAACAGGGAATTGCGGTC, the PBM binding z-score was 1.83.

As for CCAGACAGGTGAGAAGGTAACTTAGCCTCGATTA, the PBM binding z-score amounted to 0.0956. Sequence AGTCAAAGTTCACTAGGTACCGTAAGATTCAGCT came in with a PBM binding z-score of 4.35. The sequence TTACCAACGTGAAGGTCGTTGATCCCTCTGTAGA returned a PBM binding z-score of 1.09. The same measure for TCTCGGAGGACCCGAAAGGTCAGAGCTCGACATC: 2.45; for CCTATTAGTTGACCATAAGGGCAACCGAAGCTCG: 1.22. As to GGAACGAGGGCAAGTTGACAGCAGAGTTTGATGG, the PBM binding z-score was found to be 0.799. CAAACTAGGTCACTGGAAGGTCAAAGTCCGCATG returned a PBM binding z-score of 5.33. With ATCCCTAGGTAACAAGTTCAGTGAAAGAGAGGAC, the PBM binding z-score amounted to 1.91. AGTCAAAGTTCAGGACGAGGTAACGTAGAGCACG returned a PBM binding z-score of 2.91. Consider GGGACGAGGGCATTCGAGTTGATAGCATGGCGAT, for which the PBM binding z-score was found to be 3.62. Regarding TCTCGGAGGACACGAAAGGTCAGAGCACGACATC, the PBM binding z-score came out at 3.41.

For the sequence TCTATTAGTTGATTAGGGCACCCGAAACAGCGGA, the PBM binding z-score turned out to be 0.698.

Sequence CTATCAAGGTGAACAAGGTCGTTGATTACTATTC registered a PBM binding z-score of 6.12. Consider TCTAGTTGTTCACGGAGGTCACACACGACGGGTA, for which the PBM binding z-score came to 4.1.

In turn, CCTGCTAGGGCATGGTCAGCTAATCTACAGTATG came in with a PBM binding z-score of -0.579. For ATCTCTAGGTAAAGATAGTCCAGTGAATGCAAAT, the PBM binding z-score is -0.0135. Sequence GCTCGTAGGACAAGGTCAGAGCTTTGTCCGTAGA came in with a PBM binding z-score of 1.4. As for CGTCCAAGGTCTTAGGAGGTCAGTGAAGACAGAT, the PBM binding z-score was determined as 2.89. ATCTCTAGGTAAAGATAGTTCAATGAATGCAAAT showed a PBM binding z-score of 1.61. With CCAGACAGTTGAAAGGTAACTCAGTCTGGTACGC, the PBM binding z-score is 0.591. In turn, ACTCGGAGTACAAAGGTCAGAGCTACGCCAGTGA had a PBM binding z-score of 3.59. Sequence TAGCCTAGGTCAGATCAGGCCAGTATACGCTATA yielded a PBM binding z-score of 0.996. The same measure for CAAGACAGGTGAAAGGTAACTCAGTCTGGTACGC: 0.87. With AGAATGAGGTTAAGATCAGGCAAACAGAATACAT, the PBM binding z-score came out at 1.23. As for ATCTCTAGGTAAGAGTCAGTTCAGTGAAGAACGC, the PBM binding z-score stood at 0.748. As for TAGCCTAGGTCATTGGGCCAGGATAGTACGCATC, the PBM binding z-score came out at 1.85. Consider CCGACTGGGGCAGAAAGGTTACAATACCATCCGG, for which the PBM binding z-score amounted to 1. CGCACGAGGGCATGAGTTGATAGCAAATGCCGAT showed a PBM binding z-score of 1.27. Take TCTGCTAGGTCCACGATGGTCAGCTAATCTGCTA: the PBM binding z-score is -0.304. GATACAGGGTCAAGGCGAGAGTACGCGTATTGAT: the PBM binding z-score is 4.4.

On to CAGCCTAGGTCAGGGGCAGTATAGGAGGAACGTT, for which the PBM binding z-score is 0.806. TCTAGTTGGTCACGGAGGTTACACACGACGGGTA: the PBM binding z-score is 3.16.

Take ACTAGCTGGCCAAGTTTGGGTCACTCAAACAAAG: the PBM binding z-score amounted to 0.228. In the case of AGTCAAAGTTCACTAGGTAGCGTAAGATTCAGCT, the PBM binding z-score was found to be 3.56. The figure for CGTACTAGGTCAAGGACAGTGAATCTCCGCACGC is 1.33; for CAAACTAGGTCAAAGAGGTCAAAGTCCGTGCGTA it is 7.75; for GCAGACAGGTGAAACCCAGGTAACTCAGGGTGGC it is -0.302.

CGTCCAAGGTCAGAAAGGTCAGTGAATGCCGAGT yielded a PBM binding z-score of 6.33. The figure for TAGCCTAGGTCATTGGCCCAGTATAGTACGCATC is 2.09.
